Compound activity as filed in PubChem BioAssay.
esBAF inh = blocks esBAF chromatin remodeling in mouse ES cells. reporter increase, % at 12.5 µM. Bmi1-luciferase knock-in reporter, 24 h; 100% = twice the neutral-well signal. 350,000 compounds, 2% hits; in the data active = activation above about 40%; inconclusive = no clear call, values can overlap the other calls;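 also: a rise in the Bmi1 reporter signal indicates esBAF inhibition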
NadD inh = blocks S. aureus nicotinate mononucleotide adenylyltransferase; inhibition, % at 20 µM; AID 602399; purified NadD enzyme, colorimetric absorbance read-out; 360,000 compounds, 0.78% hits; in the data active = inhibition above about 26%
SMARCA2 activ = increases SMARCA2 function in MMTV reporter cells | MG213 cells, MMTV-luciferase reporter, dexamethasone, overnight | activation, % at 9.1 µM | 370,000 compounds, 1% hits | AID 652017; in the data active = activation above about 7.8%
GRIN3A LBD mod = NR3A (human) ligand-binding domain modulation. Tm shift relative to glycine control, % at 25 µM. 340,000 compounds, 2.5% hits. NR3A LBD differential scanning fluorimetry, Tm shift; 0% = protein alone, 100% = glycine-bound protein. AID 1259313;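 active = melting temperature shift of at least 10% of the positive control shift, at one fixed dose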
SKN-1 inh = C. elegans SKN-1 inhibition; C. elegans VP596 Pgst-4::GFP/RFP ratio, acrylamide-induced, 24 h; inhibition, % at 21.8 µM; 360,000 compounds, 0.49% hits;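 active = interference check ratio from 0.5 to 1.5 plus GFP to RFP signal ratio inhibition reaching or exceeding a fixed threshold, cut at about 30% in these data, passing the limit was not always enough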
Vif imaging = inhibitors of HIV Vif; AID 602346; HEK293T cells, Vif self-association by quenched fluorescence, imaging, 24 h; 340,000 compounds, 0.35% hits; inhibition, % at 7.49 µM; in the data active = inhibition above about 50%, passing the limit was not always enough; inconclusive = no clear call, values can overlap the other calls; inactive = below about 31%
SMARCA2 conf = SMARCA2 activation, confirmation screen; activation, % at 9.1 µM; 3,500 compounds, 30% hits; MG213 cells, MMTV-luciferase with dexamethasone, luminescence, overnight; MG213 cells expressing E1A, Rb sequestered; DMSO wells 0%, reference activator 100%; shares compounds with SMARCA2 activ;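 active = activation above its plate's cutoff, the mean activation of tested wells plus 3 SD, cut at about 7.9% in these data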
GAL4-VP16 Luc = activates GAL4-VP16 luciferase, flagging SMARCA2 activator hits. activation, % at 9.1 µM. HEK293 GAL4-VP16 pG5luc reporter, luciferase luminescence; scaled: DMSO wells 0%, SAHA wells 100%. 3,500 compounds, 41% hits. shares compounds with SMARCA2 activ;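 active = activation above the solvent-only control well mean plus 3 SD, averaged across control plates, cut at about 5.2% in these data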
Hits are given with their value; n = inactive; u = inconclusive; x = no result given. Sampled rows, rich in hits. Any-hit rate of the full collection: about 5.2%.

SMILES | esBAF inh | NadD inh | SMARCA2 activ | GRIN3A LBD mod | SKN-1 inh | Vif imaging | SMARCA2 conf | GAL4-VP16 Luc
CCc1nc2ccc(C(=O)Nc3ccc(NC(C)=O)cc3)cn2c1N(CCC(C)C)CCN(C)C | n | n | 8.4 | x | n | n | n | n
Fc1ccc(-c2nc3c4ccccc4ccn3c2Cc2cccc(F)c2)cc1 | x | x | n | x | x | x | x | x
COc1ccc(Nc2ncnc3ccc(C)cc23)cc1 | n | n | n | n | n | n | x | x
COc1ccc(NC(=O)N(C)C[C@H]2OCCCC[C@@H](C)Oc3ccc(N(C)C)cc3C(=O)N([C@@H](C)CO)C[C@H]2C)cc1 | n | x | x | x | x | x | x | x
Cc1ccnc2nc(C(=O)Nc3nc4ccccc4s3)nn12 | n | n | 11 | n | n | n | n | 11
O=C(C[C@@H]1CC[C@@H]2[C@H](COC[C@H](O)CN2C(=O)c2ccc3c(c2)OCO3)O1)NCCN1CCCCC1 | n | x | x | x | x | x | x | x
COc1cccc(C(=O)Nc2ccc3c(c2)C(=O)c2ccccc2C3=O)c1 | x | n | 12 | 16 | n | n | n | 12
CNc1cc(C)nc(N2CCOCC2)n1 | x | n | 8.7 | n | n | n | n | n
C[C@@H]1CCCCO[C@H](CN(C)CC2CCCCC2)[C@@H](C)CN([C@H](C)CO)C(=O)c2cc(NC(=O)Nc3ccc4c(c3)OCO4)ccc2O1 | n | x | x | x | x | x | x | x
CCN(CC)c1c(C)nc2ccc(C(=O)N3CCN(C(=O)c4ccco4)CC3)cn12 | n | n | 9.4 | x | n | n | n | n
O=C(C[C@@H]1CC[C@@H]2[C@H](COC[C@H](O)CN2C(=O)Nc2cccc(F)c2)O1)NCc1ccccc1Cl | n | x | x | x | x | x | x | x
O=C1C(=Cc2ccco2)CCC1=Cc1ccco1 | n | n | n | n | n | n | x | x
C/C(Nc1cccc(F)c1)=C(/C#N)C(N)=O | n | n | 8.3 | n | n | n | n | n
COc1ccccc1-c1nc(=S)c(C(C)=O)c(C)[nH]1 | x | n | 12.4 | n | n | n | n | n
Cc1cccc(-c2cc3nc(C)cc(=O)n3[nH]2)c1 | u | n | 9.2 | x | n | n | n | 6.7
Cc1oc(=O)c(NC(=O)c2cccc(Cl)c2)cc1C(=O)c1ccccc1 | n | n | 8.6 | n | n | n | n | 10
CCOc1ccc(NC(=S)NC(=O)c2ccco2)cc1 | u | n | 10.0 | n | n | n | n | 11.0
Cc1cc2cc3c(cc2nc1SCC(=O)N1CCOCC1)OCO3 | n | n | 8.4 | n | n | n | n | n
COc1cccc(C(=O)NC2CCCC2)c1 | n | n | n | n | n | n | x | x
COc1cccc(/C=N/NC(=S)NC2CC3CCC2C3)c1OC (centres undefined) | n | n | n | n | n | n | x | x
CC1(C(=O)Nc2cnc3ccccc3c2)CCN1Cc1ccc2ccccc2c1 (centres undefined) | n | n | 12 | x | n | x | n | n
O=C(Nc1ccccc1F)N1C[C@H]2[C@@H](c3ccccc31)[C@H](CO)N2C(=O)C1CCCC1 | n | x | x | x | x | x | x | x
O=C(c1cc2ccccc2oc1=O)N(Cc1cccs1)Cc1cccs1 | x | n | n | n | n | n | x | x
C=CCNC(=S)NNC(=O)c1csc(C)c1CC | n | n | n | n | n | x | x | x
OCCOCCNc1ncnc2c1cnn2-c1ccc(Cl)cc1 | n | n | n | n | n | n | x | x
SMILES | esBAF inh | NadD inh | SMARCA2 activ | GRIN3A LBD mod | SKN-1 inh | Vif imaging | SMARCA2 conf | GAL4-VP16 Luc
O=C(O)C1C(C(=O)Nc2ccc(Cl)cc2)C2C=CC1C21CC1 (centres undefined) | x | n | 8.7 | n | n | n | n | n
O=C(NCC1CC1)[C@H]1[C@H](CO)[C@H]2Cn3c(ccc(C4=CCCC4)c3=O)[C@@H]1N2C(=O)C1CC1 | n | x | x | x | x | x | x | x
Cn1cc([N+](=O)[O-])c(C(=O)Nc2ccc(-c3nc4ccccc4[nH]3)cc2)n1 | x | n | 9.8 | 19 | n | n | 11 | 7.6
Clc1ccc(SCc2cc(Cl)nc(-c3ccccc3)n2)cc1 | n | n | n | n | n | x | x | x
Cc1ccc(Nc2nc(COC(=O)COc3ccc(C=O)cc3)cs2)cc1 | 49 | n | 9.8 | 10 | n | n | 8.1 | 9.0
CN(C)CCNc1ccc2ncn3c4ccc(O)cc4c(=O)c1c23 | x | n | 15 | n | n | n | 141 | n
COCCNC(=O)C(=O)N/N=C/c1ccccc1C(F)(F)F | x | n | 11 | n | n | n | n | n
Cc1noc(C)c1S(=O)(=O)Nc1ccc2c(c1)C(=O)N([C@@H](C)CO)C[C@@H](C)[C@@H](CN(C)Cc1ccccc1)OCCCC[C@@H](C)O2 | n | x | x | x | x | x | x | x
O=C1c2cccc3cccc(c23)C(=O)N1c1cccnc1 | n | n | 8.5 | n | n | n | n | n
C[C@@H]1CN([C@H](C)CO)C(=O)c2cc(-c3ccccc3F)cnc2O[C@H]1CN(C)Cc1cccc(F)c1 | n | x | x | x | x | x | x | x
O=c1cc(NCc2ccccc2)c2ccccc2o1 | n | n | n | n | n | n | x | x
COc1ccc2sc3cccc(NCCN(C)C)c3c(=O)c2c1 | x | n | 29 | x | n | n | 40 | n
CCC(N=c1cc(-c2ccc(OC)cc2)oc2ccc(C)cc12)C(=O)O (centres undefined) | x | n | 16.8 | n | n | n | 10.6 | 8.8
CC(=O)N1CCn2c3c(c4cc(C)ccc42)CCCC31 (centres undefined) | n | n | 8.7 | n | n | n | n | n
COc1cc(Cl)nn(-c2ccccc2)c1=O | n | n | 11.4 | n | n | n | n | n
C[C@H]1CCCCO[C@@H](CN(C)C)[C@@H](C)CN([C@@H](C)CO)C(=O)c2cc(NS(C)(=O)=O)ccc2O1 | n | x | x | x | x | x | x | x
COc1cc(C(=O)N2CC(=O)Nc3ccccc32)cc(OC)c1OC | n | n | 9.2 | x | n | n | n | n
COc1ccc(C#Cc2ccc([C@@H]3[C@@H](CO)N4CCCCN(S(=O)(=O)c5cn(C)cn5)C[C@@H]34)cc2)cc1 | n | x | x | x | x | x | x | x
O=C(Nc1ccc(F)cc1)Nc1ccc([N+](=O)[O-])cn1 | x | n | n | n | n | n | x | x
Cc1[nH]c(=S)[nH]c(=O)c1Cc1ccccc1 | n | n | 16 | n | n | n | n | n
CCc1nnc(NS(=O)(=O)c2ccc(NC(=S)NC(=O)/C=C/c3ccccc3)cc2)s1 | x | n | n | n | n | n | x | x
COc1ccc(S(=O)(=O)Nc2ccc3c(c2)C(=O)N([C@H](C)CO)C[C@H](C)[C@H](CN(C)C(=O)Nc2c(C)noc2C)OCCCC[C@@H](C)O3)cc1 | n | x | x | x | x | x | x | x
C[C@H](CO)N1C[C@H](C)[C@@H](CN(C)C(=O)Nc2ccc3c(c2)OCO3)Oc2ccc(NS(C)(=O)=O)cc2CC1=O | n | x | x | x | x | x | x | x
COc1ccc(OCCSc2ncccn2)cc1 | u | n | n | n | n | n | x | x
CC1CCCCN1S(=O)(=O)c1ccc(S(=O)(=O)N2CCCC2)cc1 (centres undefined) | n | n | 8.9 | n | n | n | n | n
